In PubChem BioAssay AID1376 (SRMLSC, 2008):
Out of some 220,000 compounds screened, about 530 (0.24%) were called active. Cut-off read from the data, not from the text of the source: active = inhibition above about 13%; inconclusive = no clear call, values can overlap the other calls; inactive = below that. What follows is part of a selection rich in actives, with near analogues and random picks from the rest. Results with a measured potency or affinity are listed apart.

Target: Bifunctional protein GlmU (Mycobacterium tuberculosis (strain ATCC 25618 / H37Rv)) (UniProt P9WMN3)
Experiment: inhibition of mycobacterial GlmU enzyme – biochemical, glucosamine-1-phosphate acetyltransferase (AID 1376);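 note: 0% = complete reaction with vehicle and 100% = reaction without substrate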
Conditions: M. tuberculosis GlmU acetyltransferase enzyme assay; active compounds read high;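 tested at 30 µM in the primary screen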

Bifunctional protein GlmU (Mycobacterium tuberculosis (strain ATCC 25618 / H37Rv)), sequence (P9WMN3 whole entry, looked up): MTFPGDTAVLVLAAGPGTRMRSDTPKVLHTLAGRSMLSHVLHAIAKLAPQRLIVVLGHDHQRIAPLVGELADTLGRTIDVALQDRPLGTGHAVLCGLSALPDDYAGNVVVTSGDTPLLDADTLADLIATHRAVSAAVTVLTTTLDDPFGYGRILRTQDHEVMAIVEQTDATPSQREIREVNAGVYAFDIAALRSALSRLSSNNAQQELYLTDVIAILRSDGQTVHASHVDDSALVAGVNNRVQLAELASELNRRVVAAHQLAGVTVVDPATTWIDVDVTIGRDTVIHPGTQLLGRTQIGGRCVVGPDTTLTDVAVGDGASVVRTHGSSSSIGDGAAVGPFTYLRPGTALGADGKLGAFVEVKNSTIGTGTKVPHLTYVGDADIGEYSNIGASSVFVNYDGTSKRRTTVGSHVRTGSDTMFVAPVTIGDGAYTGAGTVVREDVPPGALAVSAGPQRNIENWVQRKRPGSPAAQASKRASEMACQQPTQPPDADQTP

Row | SMILES | inhibition
1 | CCn1c(NC(=O)c2ccc(COc3ccc(C)cc3[N+](=O)[O-])o2)nc2ccccc21 | 15.2% (active)
2 | CN1C(=O)/C(=C/c2coc3ccc(O)cc3c2=O)SC1=S | 2.74% (inactive)
3 | COc1ccccc1C(=O)O/N=C(\N)c1ccccn1 | 6.05% (inactive)
4 | COc1cc(C(c2c(O)c3ccccc3oc2=O)c2c(C)n(C)n(-c3ccccc3)c2=O)ccc1O (stereo unspecified) | 22.1% (inactive)
5 | O=C(NCC1CCCO1)c1nc2c(nnn2Cc2ccccc2Cl)c(=O)[nH]1 (stereo unspecified) | -1.69% (inactive)
6 | CCC(OC(=O)CC1Sc2ccccc2NC1=O)C(=O)NCC1CCCO1 (stereo unspecified) | -4.76% (inactive)
7 | O=C1NC(=O)N(c2ccc(Cl)cc2)C(=O)/C1=C\c1ccc(Sc2nc3ccccc3[nH]2)o1 | 12.5% (inactive)
8 | Cc1cc(C)n(-c2ccc(C(=O)OCC(=O)Nc3ccc(S(=O)(=O)N4CCCCC4)cc3)cc2)n1 | 0.24% (inactive)
9 | COc1ccc(NC(=O)CN2C(=O)c3cccc4cccc2c34)c(OC)c1 | 0.85% (inactive)
10 | CC(=O)N1CCCSC1=Nc1ccccc1 | 1.84% (inactive)
11 | COc1nccnc1NS(=O)(=O)c1ccc(NC(=S)NC(=O)/C=C/c2ccc(F)cc2)cc1 | 10.5% (inactive)
12 | Cc1ccc(C)n1-c1cccc(NC(=O)c2ccccc2)c1 | -0.99% (inactive)
13 | O=C(O)C(c1ccccc1)c1ccccc1 | 4.26% (inactive)
14 | O=C(NCCCN1CCOCC1)c1sc2cc(Cl)ccc2c1Cl | 4.82% (inactive)
15 | O=C(O)c1ccccc1/C=N/NC(=O)C1CCCCC1 | 1.79% (inactive)
16 | COc1ccc(-c2ccc(OC)cc2C(=O)O)cc1 | 14.9% (active)
17 | CCn1ncc(NC(=S)Nc2ccc3c(c2)OCO3)c1C(N)=O | -0.08% (inactive)
18 | N#C/C(=C/c1ccncc1)c1nc2ccccc2s1 | -6.23% (inactive)
19 | Cc1ccc(OCC(=O)Nc2ccc(S(=O)(=O)N3CCCCC3)cc2)c([N+](=O)[O-])n1 | -4.33% (inactive)
20 | Cc1noc(NS(=O)(=O)c2ccc(N/C=C\C(=O)c3ccc(F)cc3)cc2)c1C | 4.6% (inactive)
21 | Clc1ccc(-c2nnc(CSc3nnc(-c4cccs4)n3Cc3ccccc3)o2)cc1 | -1.83% (inactive)
22 | O=C(OC1Cn2c(=O)ccc(=O)n2C1)c1ccc([N+](=O)[O-])cc1 | 1.59% (inactive)
23 | O=C/C(=C\Nc1ccccn1)c1nc2cc(Cl)ccc2o1 | -1.58% (inactive)
24 | COc1ccc(N2CCN(c3ccc(N)cc3C#N)CC2)cc1 | -1.62% (inactive)

Row | SMILES | inhibition
25 | Cc1ccc(N2C(=O)NC(=O)/C(=C/c3ccc(-c4ccc(C(=O)O)c(Cl)c4)o3)C2=O)cc1 | 6.82% (inactive)
26 | COc1ccc(NC(=O)N2CCCC2C(=O)NCc2ccc(C)cc2)cc1 (stereo unspecified) | 1.15% (inactive)
27 | C/C=C(\C)CN1CCN(c2cc(C)ccc2C)CC1 | -5.99% (inactive)
28 | COc1ccc(-n2c3c(cc(C(=O)N4CCC(C)CC4)c2=O)C(=O)CC(C)(C)C3)cc1 | 0.29% (inactive)
29 | CCc1nc(-c2ccccc2)c2ccccn12 | 0.63% (inactive)
30 | CCCCn1c(SCC(=O)N2CCCCC2C)nc2cc(S(N)(=O)=O)ccc21 (stereo unspecified) | -1.4% (inactive)
31 | Cc1ccc(NC(=O)CN2C(=O)S/C(=C\c3ccc(-c4cccc(C(=O)O)c4C)o3)C2=O)cc1 | 3.05% (inactive)
32 | Cn1c2ccccc2c2cc(C(=O)N3CCOCC3)sc21 | 5.13% (inactive)
33 | COc1ccc(C2(C)NC(=O)N(CC(=O)Nc3ccc(-c4nc5ccc(C)cc5s4)cc3)C2=O)cc1 (stereo unspecified) | -4.16% (inactive)
34 | COc1ccc(OCC(O)Cn2c(Br)nc3c2c(=O)[nH]c(=O)n3C)cc1 (stereo unspecified) | -0.99% (inactive)
35 | O=C1NN(c2ccccc2)C(=O)/C1=C\c1ccc(-c2cc([N+](=O)[O-])ccc2O)o1 | 9.4% (inactive)
36 | O=C(N1CCN(Cc2ccc3c(c2)OCO3)CC1)C12CC3CC(CC(C3)C1)C2 | 3.26% (inactive)
37 | O=[N+]([O-])c1ccc2c(c1)oc1ccccc12 | 0.45% (inactive)
38 | COc1ccc(NC(=O)c2cccs2)cc1 | -2.83% (inactive)
39 | CC(C)Oc1ccc(C(=O)Nc2ccc(N3CCCC3)cc2)cc1 | 2.23% (inactive)
40 | COc1ccc(C2C=C(c3ccc(Br)s3)Nc3ncnn32)cc1OC (stereo unspecified) | 14.2% (active)
41 | C#CC[N+](C)(C)CCCCCCCCCC | -5.84% (inactive)
42 | C(=N\Nc1ncnc2ccccc12)/c1ccccc1 | 4.18% (inactive)
43 | Cn1c(SCc2ccccc2)nnc1-c1cnccn1 | -1.68% (inactive)
44 | O=C1N=c2ccc(Br)cc2=C1c1sc(=S)n(NS(=O)(=O)c2ccccc2)c1O | 13.8% (active)
45 | Cc1ccc2nsnc2c1S(=O)(=O)N1CCN(CCc2ccccc2)CC1 | -1.69% (inactive)
46 | COc1ccccc1OCC(O)Cn1c(Br)nc2c1c(=O)[nH]c(=O)n2C (stereo unspecified) | 13.5% (active)
47 | Cc1ccc(-n2nc3c(c2NC(=O)c2c(-c4ccccc4Cl)noc2C)CSC3)cc1 | 4.33% (inactive)
48 | O=C(O)C1Nc2ccc(OC(F)(F)F)cc2C2C=CCC12 (stereo unspecified) | 13.1% (active)

Row | SMILES | inhibition
49 | NNC(=O)c1cncn1-c1ccc(F)cc1 | -2.24% (inactive)
50 | Cc1ccc(NC(=O)CN(C)C(=O)c2ccc(S(=O)(=O)N(C)c3ccccc3)cc2)cc1 | 2.55% (inactive)
51 | Nc1c(C(=O)O)ccc2c1C(=O)c1ccccc1C2=O | 5.83% (inactive)
52 | O=C1c2ccccc2S(=O)(=O)c2cc(C(=O)N3CCN(c4ccccc4)CC3)ccc21 | -0.95% (inactive)
53 | COc1cc(C(=S)N2CCCC2)cc(Cl)c1OCC(=O)Nc1ccc(C)cc1C | -4.86% (inactive)
54 | Cc1ccccc1NS(=O)(=O)c1ccc2c(c1)NC(=O)CO2 | 13.3% (active)
55 | C=CCOc1ccc(Br)cc1/C=C1/SC(=Nc2ccc(C(=O)O)cc2)NC1=O | 15.9% (active)
56 | COCCn1cnnc1SCC(=O)Nc1cccc(S(=O)(=O)N2CCCCCC2)c1 | 1.58% (inactive)
57 | COC(=O)CCCC1=CC2=C(c3ccccc3)C(=O)C(C)(OC(=O)C3CCCC3)C(=O)C2=CN1C1CC1 (stereo unspecified) | 1.9% (inactive)
58 | Cc1cc(C)n(-c2nc(C)nc(NCc3ccccc3)n2)n1 | -4.13% (inactive)
59 | CC(=O)Nc1ccccc1C(=O)C(=O)Nc1ccc(C)c(C)c1 | -3.19% (inactive)
60 | COc1cc2c(cc1O)C(SC)=NC(C)(C)C2 | 14.9% (active)
61 | Cc1sc(NC(=O)c2ccco2)nc1-c1ccc2c(c1)CC(C)N2C(=O)C1CC1 (stereo unspecified) | 3.65% (inactive)
62 | Cc1ccc(Sc2ccc(/C=C3/C(=O)NN(c4ccccc4)C3=O)o2)cc1 | 4.6% (inactive)
63 | CCN(CC(=O)Nc1ccc(OC(F)F)cc1)C1CCCCC1 | 2.82% (inactive)
64 | C/C(=N\OCc1ccc(C#N)cc1)c1cc2ccccc2o1 | 14% (active)
65 | O=C(O)CCCN1C(=O)c2ccc(C(=O)c3cccc([N+](=O)[O-])c3)cc2C1=O | 2.64% (inactive)
66 | CC(C(=O)Nc1ccc(S(=O)(=O)N2CCCCC2)cc1)N1CCN(c2ccccn2)CC1 (stereo unspecified) | 0.72% (inactive)
67 | Cc1ccccc1-n1c(SCC(=O)N2CCC(C(=O)O)CC2)nnc1-c1ccncc1 | 1.39% (inactive)
68 | COc1cc(-c2cn[nH]c2N)cc(OC)c1OC | 6.07% (inactive)
69 | O=C(O)c1c2c(nc3ccccc13)/C(=C/c1ccc(O)cc1)CCC2 | -1.41% (inactive)
70 | Cc1ccc(/C(O)=C2\C(=O)C(=O)N(CC(C)O)C2c2ccccn2)cc1 (stereo unspecified) | -0.84% (inactive)
71 | COc1ccccc1CNC(=O)CS(=O)Cc1nc(-c2ccccc2C)oc1C (stereo unspecified) | -3.21% (inactive)
72 | CC(=O)Nc1ccc(Nc2nc(C)c([N+](=O)[O-])c(Nc3ccccc3)n2)cc1 | 5.98% (inactive)

Row | SMILES | inhibition
73 | Cc1ccc(C(=O)Nc2ccc(Oc3ccc(C(=O)O)c(C(=O)O)c3)cc2)cc1C | 47.7% (active)
74 | Cc1nc([N+](=O)[O-])cn1-c1nc2ccccn2c1[N+](=O)[O-] | -6.37% (inactive)
75 | CCC(=O)Nc1sc(C(=O)Nc2ccccc2OC)c(C)c1C(=O)OC | 7.34% (inactive)
76 | O=C1CCC/C(=N\NC(=O)c2ccc(CSc3cccc4cccnc34)cc2)C1 | 4.6% (inactive)
77 | CC(C)=CC(=O)NCc1c(Cl)cccc1-n1cccc1 | 23.8% (active)
78 | COc1ccc(CN2C(=O)/C(=C/c3ccc(-c4ccc(Cl)c(C(=O)O)c4)o3)SC2=S)cc1 | 9.33% (inactive)
79 | O=C(c1ccc2c(c1)OCCO2)N1CCN(c2ccc([N+](=O)[O-])cc2)CC1 | -4.31% (inactive)
80 | C=CCc1cc(/C=C/c2nc(O)c([N+](=O)[O-])c(=O)[nH]2)cc(OC)c1O | 14.5% (active)
81 | O=c1cc(-c2ccc(O)cc2)oc2ccc(O)cc12 | -0.88% (inactive)
82 | Cc1cccc(Cn2cccc2/C=C2/C(=N)N3C=CSC3=NC2=O)c1 | -1.25% (inactive)
83 | CCc1c(C)sc(NC(=O)c2ccco2)c1C(=O)N1CCOCC1 | 13.4% (active)
84 | O=c1cc(O)c2c(=O)n(-c3ccccc3)c3ccccc3c2o1 | 0.8% (inactive)
85 | CC(OC(=O)c1ccco1)C(=O)NC1CCCCC1 (stereo unspecified) | -0.47% (inactive)
86 | CSc1ccc(C(=O)C2CCCN(Cc3cnc(SC)nc3)C2)cc1 (stereo unspecified) | -1.56% (inactive)
87 | Oc1cccc2cc3cccc(O)c3c(O)c12 | -0.27% (inactive)
88 | CCCCC(=O)Nc1ncc(Br)s1 | 0.1% (inactive)
89 | O=C/C(=C\Nc1ccc(Cl)cn1)c1nc2ccccc2o1 | 0.28% (inactive)
90 | N#Cc1cccc(C#N)c1N1CCC(C#N)CC1 | -4.3% (inactive)
91 | Cc1ccc(C)n1-c1ccc(C(=O)O)cc1 | 11.1% (inactive)
92 | CC1(C(=O)OCC(=O)Nc2ccc(C(N)=O)cc2)CC1(Cl)Cl (stereo unspecified) | -0.58% (inactive)
93 | CC(C)NC(=O)CSc1nnc2sc3ccccc3n12 | 7.28% (inactive)
94 | Cn1cnnc1SCc1ccc(C(=O)N/N=C(\CCC(=O)O)c2ccc(C(C)(C)C)cc2)cc1 | -2.55% (inactive)
95 | O=C(Cc1c(O)c2ccccc2[nH]c1=O)N(Cc1ccccc1)Cc1ccccc1 | 35% (active)
96 | O=c1c(Br)c(N2CCOCC2)cnn1-c1ccccc1 | -4.84% (inactive)
